Test results published in PubChem BioAssay AID1159580 (chemical genetic matrix, 2015).
Where “and” joins values, the source holds several entries; their conditions need not be identical. Equal values may be shown once. In all, about 5,500 compounds went through this assay and about 2,000 (36%) were called active. Roughly 18% stayed inconclusive and do not appear here. No stated cut-off is given here; in the data, active means normalized growth mostly below about 0.91 (no sharp cut-off); inconclusive means no clear call, values can overlap the other calls; inactive means mostly above about 0.92. This is one part of the list.

Assay: chemical genetic growth profiling, strain panel (AID 1159580);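 further: tested at 20 µM; growth read once vehicle control cultures reached saturation at 30 °C; 1 = growth at the plate median or of vehicle wells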
Details: S. cerevisiae deletion strains, growth OD

Measured: normalized growth

CNCCCC12CCC(c3ccccc31)c1ccccc12
inactive: locus YAL013W, strain DEP1, stronger effect = lower value 0.974 and 1.01 | locus YAL021C, strain ccr4, stronger effect = lower value 0.931 | locus YAL030W, strain snc1, stronger effect = lower value 0.999 | locus YAL040C, strain CLN3, stronger effect = lower value 1 | locus YBL061C, strain skt5, stronger effect = lower value 0.979 | locus YBR009C, strain hhf1, stronger effect = lower value 0.992 | locus YBR021W, strain FUR4, stronger effect = lower value 0.948 | locus YBR023C, strain chs3, stronger effect = lower value 0.957 | locus YBR171W, strain sec66, stronger effect = lower value 0.99 | locus YBR229C, strain ROT2, stronger effect = lower value 0.974 | locus YBR231C, strain swc5, stronger effect = lower value 0.956 | locus YBR279W, strain paf1, stronger effect = lower value 0.971 | locus YCL011C, strain gbp2, stronger effect = lower value 0.963 | locus YCL016C, strain dcc1, stronger effect = lower value 0.976 | locus YCL029C, strain bik1, stronger effect = lower value 0.994 | locus YCL061C, strain MRC1 (second series), stronger effect = lower value 0.999 | locus YCL069W, strain vba3, stronger effect = lower value 1.01 | locus YCR088W, strain abp1, stronger effect = lower value 0.998 | locus YDL005C, strain med2, stronger effect = lower value 0.972 | locus YDL035C, strain GPR1, stronger effect = lower value 0.998 | locus YDL040C, strain nat1, stronger effect = lower value 0.989 | locus YDL074C, strain BRE1, stronger effect = lower value 0.97 | locus YDL101C, strain DUN1, stronger effect = lower value 0.981 | locus YDL134C, strain PPH21, stronger effect = lower value 0.984 | locus YDL185W, strain tfp1, stronger effect = lower value 0.978 | locus YDL192W, strain arf1, stronger effect = lower value 0.991 | locus YDR001C, strain nth1, stronger effect = lower value 0.975 | locus YDR069C, strain doa4, stronger effect = lower value 0.918 | locus YDR101C, strain arx1, stronger effect = lower value 1.01 | locus YDR137W, strain rgp1, stronger effect = lower value 1.02 | locus YDR159W, strain sac3, stronger effect = lower value 0.95 | locus YDR162C, strain NBP2, stronger effect = lower value 0.996 | locus YDR195W, strain ref2 1.03 | locus YDR297W, strain sur2, stronger effect = lower value 0.975 | locus YDR318W, strain mcm21, stronger effect = lower value 0.973 | locus YDR334W, strain swr1, stronger effect = lower value 0.995 | locus YDR335W, strain msn5, stronger effect = lower value 0.982 | locus YDR363W, strain ESC2, stronger effect = lower value 1.01 | locus YDR388W, stronger effect = lower value 0.983 | locus YDR392W, strain spt3, stronger effect = lower value 0.999 | locus YDR502C, strain sam2, stronger effect = lower value 0.976 | locus YEL003W, strain gim4, stronger effect = lower value 0.978 | locus YEL037C, strain rad23, stronger effect = lower value 0.997 | locus YEL061C, strain CIN8 (second series), stronger effect = lower value 0.975 | locus YEL061C, strain CIN8, stronger effect = lower value 1.01 | locus YER002W, strain NOP16, stronger effect = lower value 1 | locus YER015W, strain faa2, stronger effect = lower value 0.978 | locus YER016W, strain bim1, stronger effect = lower value 0.996 | locus YER110C, stronger effect = lower value 0.989 | locus YER111C, strain swi4, stronger effect = lower value 0.995 | locus YER155C, strain BEM2 (second series), stronger effect = lower value 0.977 | locus YER155C, strain BEM2, stronger effect = lower value 1.01 | locus YER167W, strain BCK2, stronger effect = lower value 0.989 | locus YFR010W, strain ubp6, stronger effect = lower value 0.982 | locus YGL078C, strain dbp3, stronger effect = lower value 0.99 | locus YGL086W, strain mad1, stronger effect = lower value 0.969 | locus YGL167C, strain pmr1, stronger effect = lower value 1 | locus YGL173C, strain kem1, stronger effect = lower value 0.993 | locus YGL227W, strain vid30, stronger effect = lower value 1 | locus YGL240W, strain doc1, stronger effect = lower value 0.989 | locus YGL248W, strain PDE1, stronger effect = lower value 0.964 | locus YGL253W, strain hxk2, stronger effect = lower value 0.988 | locus YGR135W, strain pre9, stronger effect = lower value 0.94 | locus YGR229C, strain SMI1, stronger effect = lower value 0.941 and 0.953 | locus YGR252W, strain gcn5, stronger effect = lower value 0.841 | locus YHR013C, strain ard1, stronger effect = lower value 0.976 | locus YHR027C, strain rpn1, stronger effect = lower value 0.96 | locus YHR030C, strain SLT2, stronger effect = lower value 0.997 and 1.01 | locus YHR079C, strain IRE1 (second series), stronger effect = lower value 0.997 | locus YHR079C, strain IRE1, stronger effect = lower value 1.01 | locus YHR094C, strain hxt1, stronger effect = lower value 0.997 | locus YHR129C, strain ARP1, stronger effect = lower value 0.995 | locus YHR142W, strain chs7, stronger effect = lower value 0.91 | locus YHR200W, strain rpn10, stronger effect = lower value 0.991 | locus YIL066C, strain RNR3, stronger effect = lower value 0.992 | locus YIL073C, strain SPO22, stronger effect = lower value 0.918 | locus YIL125W, strain kgd1, stronger effect = lower value 0.981 | locus YIR030C, strain dcg1, stronger effect = lower value 0.99 | locus YJL092W, strain hpr5, stronger effect = lower value 0.971 | locus YJL095W, strain BCK1 (second series), stronger effect = lower value 0.973 | locus YJL095W, strain BCK1, stronger effect = lower value 0.941 and 0.998 | locus YJL115W, strain asf1, stronger effect = lower value 0.97 | locus YJL129C, strain trk1, stronger effect = lower value 1.01 | locus YJL134W, strain LCB3, stronger effect = lower value 0.982 | locus YJL154C, strain vps35, stronger effect = lower value 0.975 | locus YJL164C, strain tpk1, stronger effect = lower value 0.989 | locus YJL166W, strain qcr8, stronger effect = lower value 0.958 | locus YJL168C, strain set2, stronger effect = lower value 0.998 | locus YJL187C, strain SWE1 (second series), stronger effect = lower value 0.979 | locus YJL187C, strain SWE1, stronger effect = lower value 0.973 | locus YJR043C, strain POL32, stronger effect = lower value 1.01 | locus YJR066W, strain TOR1, stronger effect = lower value 0.949
active: locus YAL026C, strain drs2, stronger effect = lower value 0.768
